Compounds with a hit are over-represented: about 4% of the library has one in this group of screens.
Jurkat NFkB inh: inhibitors of the PMA/ionomycin-induced NF-kB reporter in Jurkat cells; PMA/ionomycin-induced NF-kB luciferase reporter, luminescence; inhibition, % at 4 µM; 330,000 compounds, 0.53% hits; in the data active = inhibition above about 50%
Gli-Sufu block: blocks Gli-Sufu signaling in a luciferase reporter; 340,000 compounds, 0.74% hits; inhibition, % at 5 µM; Sufu-KO-LIGHT fibroblasts, Gli luciferase reporter luminescence;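 active = inhibition above about 55%, limit read from the data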;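 also: 0% = DMSO-treated cells and 100% = wells with medium but no cells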
Beta cell apopt: beta cell apoptosis inhibition | protection from apoptosis, % (concentration not given with the values) | INS-1E cytokine-induced death, ATP luminescence, 48 h; percent of positive-control rescue, neutral wells zero | 300,000 compounds, 0.8% hits;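 active = Every replicate reaches about 75%, or at least half do and their mean reaches it too, limit read from the data; inconclusive = At least half of replicates reach the limit but their mean does not; inactive = Under half of replicates reach the limit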;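 also: 0% = cytokine-treated negative control wells and 100% = positive control rescue; higher means more ATP so stronger rescue from cytokine killing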
Mdm2-MdmX inh: disrupts the human Mdm2-MdmX interaction. O15151+Q00987. SaOS-2 split-luciferase Mdm2/MdmX complementation, luminescence. inhibition, % at 8 µM. 330,000 compounds, 3% hits. AID 485346;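 active = inhibition of at least 50% at 8 µM in the primary screen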
Target sequence (O15151 whole entry, looked up): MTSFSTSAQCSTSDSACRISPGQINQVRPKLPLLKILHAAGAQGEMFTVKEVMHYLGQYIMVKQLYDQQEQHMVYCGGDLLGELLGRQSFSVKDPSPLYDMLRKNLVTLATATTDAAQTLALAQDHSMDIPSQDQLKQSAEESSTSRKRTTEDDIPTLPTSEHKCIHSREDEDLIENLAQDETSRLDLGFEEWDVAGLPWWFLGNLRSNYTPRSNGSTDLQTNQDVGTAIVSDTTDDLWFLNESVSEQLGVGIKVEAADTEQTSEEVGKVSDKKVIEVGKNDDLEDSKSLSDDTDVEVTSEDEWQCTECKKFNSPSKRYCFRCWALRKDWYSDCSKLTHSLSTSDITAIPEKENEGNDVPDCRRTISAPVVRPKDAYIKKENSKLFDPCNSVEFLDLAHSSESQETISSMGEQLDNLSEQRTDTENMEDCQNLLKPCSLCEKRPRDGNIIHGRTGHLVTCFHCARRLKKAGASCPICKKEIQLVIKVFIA
Target sequence (Q00987 whole entry, looked up): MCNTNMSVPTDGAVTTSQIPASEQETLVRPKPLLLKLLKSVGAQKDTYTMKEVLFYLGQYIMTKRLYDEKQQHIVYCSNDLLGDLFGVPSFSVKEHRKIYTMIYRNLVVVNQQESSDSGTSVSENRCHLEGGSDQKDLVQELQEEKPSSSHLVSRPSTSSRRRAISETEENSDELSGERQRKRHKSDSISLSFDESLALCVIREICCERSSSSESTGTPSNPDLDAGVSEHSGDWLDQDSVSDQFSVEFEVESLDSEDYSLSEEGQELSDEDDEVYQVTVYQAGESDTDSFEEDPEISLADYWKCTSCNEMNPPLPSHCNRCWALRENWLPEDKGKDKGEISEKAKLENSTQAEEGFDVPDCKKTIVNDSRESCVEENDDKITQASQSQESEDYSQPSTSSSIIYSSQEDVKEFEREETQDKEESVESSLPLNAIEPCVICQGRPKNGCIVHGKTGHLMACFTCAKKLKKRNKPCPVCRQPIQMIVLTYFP
697 NFkB inh: inhibitors of the PMA/ionomycin-induced NF-kB reporter in 697 B cells | 697 B-cell NF-kB luciferase reporter, 16 h | inhibition, % at 4 µM | 330,000 compounds, 0.33% hits | AID 435022; in the data active = inhibition above about 35%
Mdm2 MdmX conf: confirmation of human Mdm2/MdmX interaction inhibitors; shares compounds with Mdm2-MdmX inh; Mdm2-MdmX binding, luminescent assay; inhibition, % at 8 µM; 10,000 compounds, 55% hits; in the data active = inhibition above about 40%
FLuc counter: inhibits full-length luciferase, flagging false Mdm2/MdmX hits; shares compounds with Mdm2-MdmX inh; SaOS-2 full-length luciferase counterscreen, luminescence; inhibition, % at 8 µM; 6,200 compounds, 77% hits;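 active = mean inhibition at 8 µM reaching about 37%, which flags the compound as non-specific, limit read from the data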;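 also: p53-null SaOS-2 cells with luciferase driven by a doxycycline-inducible promoter; compound on cells about two nights before reading with doxycycline added after day one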
An asterisk follows results filed as active; ? = inconclusive; · = not tested or not shown.

SMILES	Jurkat NFkB inh	Gli-Sufu block	Beta cell apopt	Mdm2-MdmX inh	697 NFkB inh	Mdm2 MdmX conf	others
CCc1ccc(NC(=O)C(=O)NCc2ccccn2)cc1	-33	-37	-9	-40	-23	·
COc1cc(N=Nc2ccc3ccccc3c2)ccc1O	-106	-60	-5	-131	-118	·
O=C(NC(=S)Nc1nc2c(s1)CCCC2)c1ccc(C(=O)c2ccccc2)cc1	-2	-7	10	4	-9	·
C=CCOc1nc2c(c(=O)n(C)c(=O)n2C)n1Cc1ccccc1Cl	3	22	24	20	-28	·
CC(NC(=O)CCCc1c[nH]c2ccccc12)c1ccc(F)cc1 (centres undefined)	-31	-9	-5	22	0	·
CC1CN(C(=O)CCC(=O)NCCCN2C(C)CCCC2C)c2ccccc2O1 (centres undefined)	-8	4	-10	6	-6	·
Cc1cc(C)c(S(=O)(=O)c2ccccc2)c(OC(=O)c2c(Cl)cc(Cl)cc2Cl)n1	-2	2	-5	52*	17	21
Cc1ccc(C(=O)NC2CCN(CC(=O)NC3CCC(C)CC3)CC2)cc1 (centres undefined)	-4	30	·	-16	2	·
Oc1[nH]c2ccccc2c1N=Nc1ncnc2c1oc1ccccc12	2	·	2	100*	15	2
CCC(=O)Nc1ccc(Cl)c(NC(=O)c2c(OC)cccc2OC)c1	6	-10	·	34	-2	·
COc1ccc(/C=N/Nc2nnc(-c3ncc[nH]3)c3ccccc23)cc1	-71	-35	5	52*	-7	-4
NC(=O)c1sc2nc3c(c(-c4ccco4)c2c1N)CCC3	1	-25	-51	77*	11	55*	FLuc counter=25
O=c1c2cnn(-c3ccccc3)c2ncn1Cc1ccco1	0	1	-3	13	-4	·
COc1ccc(C(=O)Nc2nc(-c3cccs3)cs2)cc1	-51	-32	-5	-65	-91	·
Cn1c(=O)c2c(nc(NCc3ccco3)n2C/C=C/c2ccccc2)n(C)c1=O	36	-4	52	51*	-17	22
O=C(CN1CCN(c2ccc(C(F)(F)F)cn2)CC1)NCc1ccc2c(c1)OCO2	18	1	-3	7	-6	·
CCOC(=O)c1cc(-c2ccccc2)sc1NC(=O)COC(=O)c1cccc(S(N)(=O)=O)c1	-8	3	35	74*	4	26
N/C(=N\OC(=O)c1ccc([N+](=O)[O-])cc1Cl)c1ccccn1	-24	2	12	54*	-60	37
O=C(O)c1cc2ccccc2c(N=Nc2cccnc2)c1O	2	12	-36	61*	10	32
CC(=O)Oc1cc2c(C(=O)NCCCN3CCOCC3)c(C)oc2c2ccccc12	-5	7	·	51*	3	12
CC(C)N1CCc2c(sc(NC(=O)c3cc(-c4cccs4)nc4ccccc34)c2C(N)=O)C1	23	43	25	73*	16	33
Cc1cc(C)cc(NC(=O)CCn2c(=S)[nH]c3ccccc3c2=O)c1	-4	-14	9	65*	9	15
CN(C)c1cc(N/N=C/c2ccc(Cl)cc2)nc(N(C)C)n1	·	20	·	·	·	·
Cn1c(=O)c2ccccc2n(Cc2ccccc2F)c1=O	8	8	4	34	-16	·
Cc1ccc(NC(=O)c2ccccc2NS(=O)(=O)c2ccc(Cl)s2)cc1	7	43	77*	90*	-40	81*	FLuc counter=29
SMILES	Jurkat NFkB inh	Gli-Sufu block	Beta cell apopt	Mdm2-MdmX inh	697 NFkB inh	Mdm2 MdmX conf	others
O=C(c1ccc(S(=O)(=O)c2ccccc2Cl)c([N+](=O)[O-])c1)N1CCN(Cc2ccccc2)CC1	34	18	0	84*	10	75*	FLuc counter=30
O=C(NNc1c2ccccc2nc2ccccc12)C12CC3CC(CC(C3)C1)C2	7	3	13	68*	2	4
Cc1noc(-c2ccc(Cl)cc2)c1C(=O)O/N=C(\N)c1ccc(C(C)(C)C)cc1	7	6	39	100*	-38	98*	FLuc counter=60*
O=C(CC1S/C(=N/N=C/c2cccs2)NC1=O)Nc1ccc(Cl)c(Cl)c1 (centres undefined)	-5	-9	-1	18	-2	·
Cc1ccc(-c2nc3cnccn3c2Nc2ccc3c(c2)OCO3)o1	-13	-3	0	19	-44	·
CCCC(=O)NC(c1ccccc1)c1ccc2cccnc2c1O (centres undefined)	39	-11	99*	79*	-38	89*	FLuc counter=49*
N#C/C(=C/c1ccc(Sc2nc3ccccc3[nH]2)o1)c1cccc(Br)c1	-9	5	1	60*	10	12
C/C(=N\NC(=O)c1cc2ccccc2cc1O)c1cc2ccccc2o1	-1	-8	16	54*	-7	40	FLuc counter=58*
CNc1snc(C)c1C(=O)OC(C)C(=O)NCc1ccccc1 (centres undefined)	-15	-3	·	-3	1	·
NCCNC(=O)c1c(O)c2cccc3c2n(c1=O)CCC3	-7	28	·	-22	-4	·
COc1ccc(NS(=O)(=O)c2cc(NC(=O)c3cc(F)c(F)cc3Cl)ccc2N2CCOCC2)cc1	12	-31	13	51*	6	12
CCOC(=O)/C(=C/C1=CC(=C/N(C)C)/C(=O)O1)C(C)=O	9	4	6	5	9	·
COCCNC(=O)C1(C(F)(F)F)CC(CCCO)CCCO1 (centres undefined)	-7	-8	-6	4	14	·
CCN(CC(=O)Nc1c(F)cccc1F)C(=O)Cc1ccc2c(c1)CCC2	-7	6	0	5	4	·
COc1cccc(CNCCc2c[nH]c3ccccc23)c1OCc1ccccc1	11	17	15	54*	-20	25
O=C1CC(C(=O)NC2CCCCC2)C(c2ccccc2)O1 (centres undefined)	0	·	2	14	11	·
O=c1c2ccccc2oc2cc(C#CC3(O)CCCCC3)ccc12	-85	36	-2	87*	-160	76*	FLuc counter=98*
